Among the data in PubChem BioAssay (Tox21) are Potency values, retold here.

Records with an inconclusive call do not appear. A structure can be active in one record and inactive in another. Activity calls are given as the source filed them. Unless noted, calls come from the whole dose curve; as a rule, active = well fitted curve in the direction sought with a large enough effect in the repeat runs; inconclusive = weak or mixed curves; inactive = no such curve, though single readings can be large; an effect the other way counts as inactive or inconclusive.

Experiment [1] can be described thus: qHTS assay to identify small molecule agonists of the peroxisome proliferator-activated receptor delta (PPARd) signaling pathway - cell viability counter screen (AID 743211). Note: nearly all actives have a fitted effect of over 55% in size. Note: potency is the fitted concentration of half-maximal effect. The conditions noted are these: PPARd-bla HEK293H viability, CellTiter-Glo luminescence, 17 h; series mostly up to 62.6 µM. The procedure, abridged:
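Viability of GeneBLAzer PPARd UAS-bla HEK293H cells was assessed after 17 h compound incubation at 37C, using CellTiter-Glo reagent added after the reporter read and luminescence recorded 30 min later.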
On the technique in general: qHTS replaces the single test concentration by a dilution series.

A short description of experiment [2]: qHTS assay to identify small molecule antagonists of the peroxisome proliferator-activated receptor delta (PPARd) signaling pathway - cell viability counter screen (AID 743213). Note: nearly all actives have a fitted effect of over 50% in size. Note: potency is the fitted concentration of half-maximal effect. Conditions: PPARd-bla HEK293H viability, CellTiter-Glo luminescence, 17 h; series mostly up to 62 µM. The procedure, abridged: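 Cytotoxicity counter screen: CellTiter-Glo luminescence read 30 min after addition, in the same wells as the reporter assay. There, PPARd UAS-bla HEK293H cells (3000/well) were treated 17 h at 37 C with compound and 300 nM L165041.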

Experiment [3] deals with Peroxisome proliferator-activated receptor delta (Homo sapiens) (UniProt Q03181). Briefly: qHTS assay to identify small molecule antagonists of the peroxisome proliferator-activated receptor delta (PPARd) signaling pathway (AID 743215; active = well fitted inhibition curve with a large enough effect in the signal ratio in the repeat runs, not every such curve was filed as active; the % refers to the signal ratio;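 note: cells stimulated with agonist L165041 at 300 nM final during compound exposure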; note: potency is the fitted concentration of half-maximal effect). Conditions: HEK293H PPARd-UAS-bla, beta-lactamase FRET ratio, antagonist, 17 h; series mostly up to 62 µM. The procedure, abridged: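 Plated HEK293H PPARd-bla cells rested 5 h at 37 C and 5% CO2. Compound, then agonist L165041 at 300 nM final, was added; 17 h at 37 C followed. Substrate loading, 2 h room temperature, fluorescence measured.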

The nature of experiment [4]: qHTS assay to identify small molecule agonists of the farnesoid-X-receptor (FXR) signaling pathway - cell viability counter screen (AID 743218). Note: nearly all actives have a fitted effect of over 45% in size. Note: potency is the fitted concentration of half-maximal effect. Conditions: FXR-bla HEK293T viability, CellTiter-Glo luminescence, 16 h; series mostly up to 62.6 µM. Put shortly: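 Viability of FXR-bla HEK 293T cells is measured by ATP-based CellTiter-Glo luminescence following 16 h compound treatment at 37 C and a prior 2 h room-temperature beta-lactamase substrate step.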

The nature of experiment [5]: qHTS assay to identify small molecule antagonists of the farnesoid-X-receptor (FXR) signaling pathway - cell viability counter screen (AID 743221; active = well fitted cell-killing curve with a large enough effect in the repeat runs, not every such curve was filed as active; note: nearly all actives have a fitted effect of over 50% in size; note: potency is the fitted concentration of half-maximal effect). Conditions: FXR-bla HEK293T viability, CellTiter-Glo luminescence, 16 h; series mostly up to 62.6 µM. Put shortly: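 Quantitative HTS of the Tox21 10K library run in parallel with the beta-lactamase reporter read. HEK 293T cells carrying a UAS-driven bla reporter got compound and 50 uM CDCA (final) for 16 h; ATP-based luminescence followed.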

For experiment [6], the target named is Vitamin D3 receptor (Homo sapiens) (UniProt P11473). Briefly: qHTS assay to identify small molecule agonists of the vitamin D receptor (VDR) signaling pathway (AID 743222; calls by dose curve). The conditions noted are these: HEK293T VDR-UAS-bla, beta-lactamase FRET ratio, 16 h; series mostly up to 63.5 µM. Put shortly: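 Fluorescence from cleaved LiveBLAzer B/G FRET substrate served as readout. VDR-bla cells had been treated 16 h at 37C with test compounds in DMSO, following a 4 h settling period, and substrate was loaded for 2 h at RT.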

For experiment [7] the target is unchanged. Briefly: qHTS assay to identify small molecule antagonists of the vitamin D receptor (VDR) signaling pathway (AID 743223; active = well fitted inhibition curve with a large enough effect in the signal ratio in the repeat runs, not every such curve was filed as active; the % refers to the signal ratio; note: potency is the fitted concentration of half-maximal effect). Conditions: VDR-UAS-bla HEK293T, beta-lactamase FRET ratio, 16 h; series mostly up to 61 µM. Put shortly: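 Fluorescence from LiveBLAzer B/G FRET substrate, read after 2 h at room temperature, reflects beta-lactamase reporter activity in VDR-bla cells treated 16 h at 37C with compounds and agonist 1alpha,25-dihydroxyvitamin D3 (3 nM final).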

For experiment [8], the target named is Bile acid receptor (Homo sapiens) (UniProt Q96RI1). Briefly: qHTS assay to identify small molecule agonists of the farnesoid-X-receptor (FXR) signaling pathway (AID 743220; active = well fitted activation curve with a large enough effect in the signal ratio in the repeat runs, not every such curve was filed as active; the % refers to the signal ratio). Conditions: HEK293T FXR-UAS-bla, beta-lactamase FRET ratio, 16 h; series mostly up to 62.6 µM. The procedure, abridged: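 FXR-UAS-bla HEK 293T cells carrying a UAS-driven beta-lactamase reporter were plated for 5 h at 37C/5% CO2, then exposed to DMSO-dissolved Tox21 10K compounds for 16 h at 37C. A LiveBLAzer B/G FRET substrate was loaded for 2 h at room temperature before fluorescence reading.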
Chain of Bile acid receptor (Homo sapiens) (Q96RI1 whole entry, looked up): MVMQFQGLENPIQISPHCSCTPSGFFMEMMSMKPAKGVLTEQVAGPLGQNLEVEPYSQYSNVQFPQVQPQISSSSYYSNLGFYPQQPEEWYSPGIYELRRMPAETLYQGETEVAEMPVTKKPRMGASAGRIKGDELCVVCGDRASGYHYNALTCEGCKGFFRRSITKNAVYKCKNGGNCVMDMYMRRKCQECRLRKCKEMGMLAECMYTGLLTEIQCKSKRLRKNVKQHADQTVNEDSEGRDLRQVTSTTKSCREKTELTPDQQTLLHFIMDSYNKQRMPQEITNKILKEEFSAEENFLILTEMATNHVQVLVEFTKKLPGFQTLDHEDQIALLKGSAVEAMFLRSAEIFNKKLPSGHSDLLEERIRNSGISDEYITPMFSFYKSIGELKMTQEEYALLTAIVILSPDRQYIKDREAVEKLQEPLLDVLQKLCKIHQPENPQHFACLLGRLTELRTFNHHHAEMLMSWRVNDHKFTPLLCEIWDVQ

Chain of Peroxisome proliferator-activated receptor delta (Homo sapiens) (Q03181 whole entry, looked up): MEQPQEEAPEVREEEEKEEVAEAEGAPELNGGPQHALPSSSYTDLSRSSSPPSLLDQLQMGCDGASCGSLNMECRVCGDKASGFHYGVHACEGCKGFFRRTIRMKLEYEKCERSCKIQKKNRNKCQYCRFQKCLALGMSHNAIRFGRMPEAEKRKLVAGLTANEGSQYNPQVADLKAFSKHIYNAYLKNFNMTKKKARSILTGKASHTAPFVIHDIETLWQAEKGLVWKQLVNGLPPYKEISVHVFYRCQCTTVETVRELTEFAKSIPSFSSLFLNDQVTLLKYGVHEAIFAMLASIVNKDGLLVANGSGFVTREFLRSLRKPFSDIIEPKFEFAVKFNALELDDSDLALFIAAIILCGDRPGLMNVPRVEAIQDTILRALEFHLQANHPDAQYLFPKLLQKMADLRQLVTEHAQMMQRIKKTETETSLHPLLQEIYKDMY
Chain of Vitamin D3 receptor (Homo sapiens) (P11473 whole entry, looked up): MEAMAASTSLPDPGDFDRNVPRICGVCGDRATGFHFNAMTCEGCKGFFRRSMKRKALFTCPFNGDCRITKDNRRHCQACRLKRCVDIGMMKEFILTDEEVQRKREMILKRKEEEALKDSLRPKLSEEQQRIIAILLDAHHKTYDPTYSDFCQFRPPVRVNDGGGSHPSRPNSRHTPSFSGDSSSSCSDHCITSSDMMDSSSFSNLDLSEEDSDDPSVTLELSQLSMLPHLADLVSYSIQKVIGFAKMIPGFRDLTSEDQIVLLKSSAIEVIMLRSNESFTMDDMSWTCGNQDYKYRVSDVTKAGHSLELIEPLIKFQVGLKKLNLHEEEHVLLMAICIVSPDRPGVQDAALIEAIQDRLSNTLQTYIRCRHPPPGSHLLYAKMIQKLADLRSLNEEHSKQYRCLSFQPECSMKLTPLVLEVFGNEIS

In the case of `O=C(OCC(COC(=O)c1ccccc1)(COC(=O)c1ccccc1)COC(=O)c1ccccc1)c1ccccc1`, the Potency result in experiment [1], in experiment [2], in experiment [3], in experiment [4], in experiment [5] and in experiment [6] was “inactive” each time. The Potency entry in experiment [7] was “inactive”.
With `NC(=O)C1(N2CCCCC2)CCN(CCCN2c3ccccc3CCc3ccc(Cl)cc32)CC1`, the Potency in experiment [1] is 11.9 µM (active); in experiment [2], 18.8 µM (active); in experiment [3], 29.8 µM (active); in experiment [4], 11.9 µM (active); in experiment [5], 29.8 µM (active).
With `CCCCC(CC)CN=C(N)NC(N)=NCCCCCCN=C(N)NC(N)=NCC(CC)CCCC` (stereo not drawn), the Potency is 6.68 µM (active) in experiment [1], 8.41 µM (active) in experiment [2], 13.3 µM (active) in experiment [4] and 21.1 µM (active) in experiment [5].
For the compound `CN1CCC(Nc2ncc3ncnc(Nc4ccc(F)c(Cl)c4)c3n2)CC1`, the Potency in experiment [1] is 23.7 µM (active); in experiment [2], 5.96 µM (active); in experiment [4] it was 11.9 µM (active); in experiment [5], 29.8 µM (active).
Turning to `On1ccccc1=S`, the values for the Potency in experiment [1], in experiment [2] and in experiment [4] were 0.385 µM (active), 0.685 µM (active) and 0.385 µM (active), respectively.
Take `OCCN1CCN(CC/C=C2/c3ccccc3Sc3ccc(C(F)(F)F)cc32)CC1`: the Potency in experiment [1] is 26.6 µM (active); in experiment [2] it was 23.7 µM (active); in experiment [4], 26.6 µM (active); in experiment [5] it was 23.7 µM (active). Further, the Potency result in experiment [8] was “inactive”.
Turning to `CCCCN1C(=O)[C@@H]([C@H](O)C2CCCCC2)NC(=O)C12CCN(Cc1ccc(Oc3ccc(C(=O)O)cc3)cc1)CC2`, the Potency entry in experiment [1], in experiment [2], in experiment [3] and in experiment [5] was “inactive” each time.
Take `CCCCc1oc2ccc(NS(C)(=O)=O)cc2c1C(=O)c1ccc(OCCCN(CCCC)CCCC)cc1`: the values for the Potency in experiment [1], in experiment [2] and in experiment [4] were 16.8 µM (active), 23.7 µM (active) and 26.6 µM (active), respectively.
Regarding `Cc1onc(-c2ccccc2Cl)c1C(=O)N[C@@H]1C(=O)N2[C@@H]1SC(C)(C)[C@@H]2C(=O)O`, the Potency entry in experiment [1], in experiment [2], in experiment [4], in experiment [8], in experiment [5] and in experiment [6] was “inactive” throughout. The Potency entry in experiment [7] was “inactive”.
Consider `CCOC(=O)/C=C(C)/C=C/C=C(C)/C=C/c1c(C)cc(OC)c(C)c1C`, for which the Potency entry in experiment [1], in experiment [2], in experiment [4] and in experiment [5] was “inactive” each time.
Regarding `CCCCCCCCCCCCCCCS(=O)(=O)Oc1ccccc1`, the Potency result in experiment [1], in experiment [2], in experiment [4], in experiment [8], in experiment [6] and in experiment [7] was “inactive” throughout.
On to `C[n+]1ccn(Cc2ccccc2)c1`, for which the Potency result in experiment [1], in experiment [2], in experiment [4], in experiment [8], in experiment [5] and in experiment [6] was “inactive” throughout. The Potency result in experiment [7] was “inactive”.
Turning to `OC1(c2ccc(Cl)c(C(F)(F)F)c2)CCN(CCCC(c2ccc(F)cc2)c2ccc(F)cc2)CC1`, the Potency in experiment [1] was 4.73 µM (active); in experiment [2], 11.9 µM (active); in experiment [3], 26.6 µM (active); in experiment [4] it was 9.44 µM (active); in experiment [5], 26.6 µM (active).
As for `CCCN(CCC)c1c([N+](=O)[O-])cc(C(F)(F)F)c(N)c1[N+](=O)[O-]`, the figures for the Potency in experiment [1], in experiment [2] and in experiment [4] were 19.4 µM (active), 30.8 µM (active) and 38.8 µM (active), respectively.
Take `C=CC(=O)OCC(CO)(COCC(COC(=O)C=C)(COC(=O)C=C)COC(=O)C=C)COC(=O)C=C`: the Potency is 3.05 µM (active) in experiment [1]; 5.43 µM (active) in experiment [2]; 4.31 µM (active) in experiment [3]; 4.31 µM (active) in experiment [4]; 9.65 µM (active) in experiment [5]; 2.72 µM (active) in experiment [7]. For the same compound, the Potency result in experiment [6] is “inactive”.
Regarding `CC/C(=C(\c1ccc(O)cc1)c1ccc(OCCN(C)C)cc1)c1ccccc1`, the Potency in experiment [1] was 11 µM (active); in experiment [2], 21.9 µM (active); in experiment [4], 15.5 µM (active); in experiment [5], 24.6 µM (active).
Take `COc1ccc(CN2CCN(C(c3ccc(F)cc3)c3ccc(F)cc3)CC2)c(OC)c1OC`: the Potency in experiment [1] was 29.8 µM (active); in experiment [2], 23.7 µM (active); in experiment [4], 21.1 µM (active); in experiment [5] it was 29.8 µM (active). Further, the Potency entry in experiment [6] was “inactive”.
As to `CCCCCCCCCOC(=O)c1ccc(O)cc1`, the Potency in experiment [1] was 27.1 µM (active); in experiment [2] it was 24.2 µM (active); in experiment [4], 48.3 µM (active); in experiment [5], 43 µM (active).
On to `O=C(OCC1CO1)C1CCCCC1C(=O)OCC1CO1` (stereo not drawn), for which the Potency result in experiment [1], in experiment [2], in experiment [4], in experiment [5] and in experiment [6] was “inactive” in each case.
For the compound `CC[C@H]1O[C@]2(CC[C@@H]1C)C[C@@H]1C[C@@H](C/C=C(\C)C[C@@H](C)/C=C/C=C3\CO[C@@H]4[C@H](O)C(C)=C[C@@H](C(=O)O1)[C@]34O)O2`, the Potency is 17.2 µM (active) in experiment [1], 15.3 µM (active) in experiment [2], 21.7 µM (active) in experiment [4] and 17.2 µM (active) in experiment [5].
Consider `CC1=NC(C)OC1C` (stereo not drawn), for which the Potency result in experiment [1], in experiment [2], in experiment [4] and in experiment [5] was “inactive” each time.
Regarding `Cc1cc(O)c(C(C)(C)C)cc1Sc1cc(C(C)(C)C)c(O)cc1C`, the Potency in experiment [1] was 3.88 µM (active); in experiment [2], 3.46 µM (active); in experiment [4], 8.69 µM (active); in experiment [5], 9.75 µM (active).
Regarding `Cc1cc(O)c(C(C)(C)C)cc1C(C)(C)C`, the Potency in experiment [1] was 43.6 µM (active); in experiment [2], 34.7 µM (active); in experiment [4], 54.9 µM (active); in experiment [5] it was 49 µM (active); in experiment [7], 19.5 µM (active).
As to `COC(=O)C1=C(C)NC(C)=C(C(=O)OCC(C)C)C1c1ccccc1[N+](=O)[O-]` (stereo not drawn), the Potency in experiment [1] is 21.9 µM (active) and inactive; in experiment [2] it was 21.9 µM (active) and inactive. Also, the Potency result in experiment [4] and in experiment [5] was “inactive” each time.
As to `CCCCCCCC(=O)[O-].CCCCCCCC(=O)[O-].[Zn+2]`, the Potency result in experiment [1], in experiment [2], in experiment [4], in experiment [5] and in experiment [6] was “inactive” in each case.
Consider `NC(=O)CC[C@@H]1NC(=O)[C@H](Cc2ccccc2)NC(=O)[C@H](Cc2ccc(O)cc2)NC(=O)CCSSC[C@@H](C(=O)N2CCC[C@H]2C(=O)N[C@@H](CCCN=C(N)N)C(=O)NCC(N)=O)NC(=O)[C@H](CC(N)=O)NC1=O`, for which the Potency result in experiment [1], in experiment [2], in experiment [4], in experiment [5] and in experiment [6] was “inactive” each time.
